Measured values taken from the OligoGym collection.
Further: reference of the scale not given here.

What follows are sequences tested against METTL21D (assay: pooled miR-30 sensor sort-seq; sequence = guide strand). Details: shRNA.
For TGAACTAAGTAACCTAAGCTGG, the sensor-assay potency score (higher = more potent) was -0.584. TTAAACTCTGAAGACAAACTAA was tested, and the sensor-assay potency score (higher = more potent) was -0.429. Work on TAGCACTGTACCATCCCGCTTC yielded a sensor-assay potency score (higher = more potent) of 0.175. For TATACTGCTGTAGTCGTAGCAC, the sensor-assay potency score (higher = more potent) was 0.182. Work on TTTAAGAAGAACTTGATGCTGA yielded a sensor-assay potency score (higher = more potent) of 0.983. With TTGCAATTCCTCAAGATCGGTG the sensor-assay potency score (higher = more potent) was -0.436. TTTGTCTTCTTAGCAACTCATT was tested, and the sensor-assay potency score (higher = more potent) was -1.33. TTCGTTGTTCATAACAACATAT gave a sensor-assay potency score (higher = more potent) of -1.05.

Each sequence was assayed against MET in the same assay as above. Details: shRNA.
TATATTAAACACTTCCTTCTTT gave a sensor-assay potency score (higher = more potent) of 0.147. TTGAGTTTGCAGACTTTCCAAA gave a sensor-assay potency score (higher = more potent) of -0.558. TTTCTTGCCATCATTGTCCAAC gave a sensor-assay potency score (higher = more potent) of -0.767. Sequence TAGAATGACATTCTGGATGGGT has a sensor-assay potency score (higher = more potent) of 0.522. Sequence TTCATTGAAATGCACAATCAGG has a sensor-assay potency score (higher = more potent) of -0.957. TTGCTTTGTGCGAACACCCCGA was tested, and the sensor-assay potency score (higher = more potent) was 0.0698. TATTCTTGTGTGAAAAGTCTGA showed a sensor-assay potency score (higher = more potent) of 0.132. For TTCTGTGAGAATACACTCCAGA, the sensor-assay potency score (higher = more potent) was -0.115. In the case of TGATCGAGAAACCACAACCTGC, the sensor-assay potency score (higher = more potent) is reported as -1.33. Sequence TATGTCAGCAGTATGATTGTGG has a sensor-assay potency score (higher = more potent) of 0.148. Sequence TTAAACACTTCCTTCTTTGTGG has a sensor-assay potency score (higher = more potent) of 0.061. TTGATATTGAGACAACACCAGC was tested, and the sensor-assay potency score (higher = more potent) was -1.2.

These sequences were tested against MEX3D in the same assay as above. Details: shRNA.
TAGGTGTGCGTCCGCTGCTGGA was tested, and the sensor-assay potency score (higher = more potent) was -1.39. With TGGTCGGCCAGCAGCGTCGGGG the sensor-assay potency score (higher = more potent) was -1.69. TTGGCGTGGAAGTCGCTGTCGG showed a sensor-assay potency score (higher = more potent) of -0.234. For TTGCCGGAGCCGCTGTAGGGGC, the sensor-assay potency score (higher = more potent) was -1.61. AGGAAGTCGAAGTCGAAGCCGA showed a sensor-assay potency score (higher = more potent) of -1.39. Work on TTGACCGTGGAGCAGCCGCTGA yielded a sensor-assay potency score (higher = more potent) of -1.71. Work on TTGATGTAGGTGTTTGTCTTGG yielded a sensor-assay potency score (higher = more potent) of -0.318. TGATGTAGGTGTTTGTCTTGGC was tested, and the sensor-assay potency score (higher = more potent) was 0.554. TAGGTGTTTGTCTTGGCCCGCA was tested, and the sensor-assay potency score (higher = more potent) was 0.155. Work on TTGACGCTTTTCTTGCGGCTGC yielded a sensor-assay potency score (higher = more potent) of -0.68. TTGATCTTGCAGCCCTGGCGAC gave a sensor-assay potency score (higher = more potent) of -1.24. AAGTCGAAGCCGAAGTCGCAGT was tested, and the sensor-assay potency score (higher = more potent) was -0.692.

Each sequence was assayed against MFNG in the same assay as above. Details: shRNA.
TCGAACTCAGCAGCCATCTTGC gave a sensor-assay potency score (higher = more potent) of -1.05. Sequence TAGTTGTCATCGTCCACATGGC has a sensor-assay potency score (higher = more potent) of -0.357. With TCTTGCAGGACAGAGCTGGGTG the sensor-assay potency score (higher = more potent) was -0.336. TTGTCATCGTCCACATGGCAGA gave a sensor-assay potency score (higher = more potent) of -1.57. Work on TTGCGATTGATGCAGAAGCCAG yielded a sensor-assay potency score (higher = more potent) of -1.46. Sequence AACTGTACCAGCCTCGTGCGGT has a sensor-assay potency score (higher = more potent) of -0.733. With TTGCACTCAATGATATAGCCCA the sensor-assay potency score (higher = more potent) was -0.194. Sequence TCACATAGTTGTCATCGTCCAC has a sensor-assay potency score (higher = more potent) of -0.585.
